Bioassay records from PubChem.
This is a sample that favours compounds with a hit; in the whole collection about 4.8% have one here.
SMARCA2 act – SMARCA2 function activation, primary screen. MG213 cells, MMTV-luciferase reporter, dexamethasone, overnight. activation, % at 9.1 µM. 1% of 370,000 active. AID 652017; in the data active means activation above about 7.8%;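 further: 0% = vehicle wells and 100% = reference activator wells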
ssDAF-12 act – activates DAF-12 receptor from parasite S. stercoralis; HEK293 ssDAF-12/GRIP1 lit1-tk-luc reporter, luminescence; % of 3 µM dafachronic acid response; activation, % at 6.8 µM; 1% of 370,000 active;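 active means activation above the mean over all tested compounds plus 3 SD, cut at about 0.9% in these data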;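 further: 0% = DMSO-only wells and 100% = 3 µM delta7-dafachronic acid wells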
DAX1 inh-1 – DAX1 (NR0B1) inhibition, primary screen. inhibition, % at 6.8 µM. AID 652010. HEK293T StAR-luciferase reporter, SF-1/DAX-1 repression relief. 1.1% of 370,000 active;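 active means inhibition above the mean over all tested compounds plus 3 SD, cut at about 3.6% in these data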;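 further: 0% = DAX-1 cells with DMSO and 100% = cells lacking DAX-1 with DMSO; higher inhibition means more luminescence from relief of DAX-1 repression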
hgDAF12 agonist – activates the H. glycines DAF-12 receptor ligand-binding domain; activation, % at 6.8 µM; 1.8% of 370,000 active; HEK293 GAL4-hgDAF12 UAS-luciferase reporter, agonist luminescence; normalized to butyrate control;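 active means activation above a cutoff set at the mean of all screened compounds plus 3 SD, cut at about 10% in these data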;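 further: 0% = DMSO wells and 100% = sodium butyrate wells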
DAX1 inh-2 – inhibitors of human orphan nuclear receptor DAX1 (NR0B1); P51843; HEK293 Gal4-DAX1 luciferase reporter, luminescence; inhibition, % at 6.75 µM; 0.99% of 340,000 active; AID 504766;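 active means inhibition above the mean over all tested compounds plus 3 SD, cut at about 4.2% in these data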;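 further: 0% = DAX1-transfected cells with DMSO and 100% = empty-vector control cells with DMSO; inhibition shows as a rise in luminescence from relieved DAX1 repression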
Target sequence (P51843 207-470 limits assumed): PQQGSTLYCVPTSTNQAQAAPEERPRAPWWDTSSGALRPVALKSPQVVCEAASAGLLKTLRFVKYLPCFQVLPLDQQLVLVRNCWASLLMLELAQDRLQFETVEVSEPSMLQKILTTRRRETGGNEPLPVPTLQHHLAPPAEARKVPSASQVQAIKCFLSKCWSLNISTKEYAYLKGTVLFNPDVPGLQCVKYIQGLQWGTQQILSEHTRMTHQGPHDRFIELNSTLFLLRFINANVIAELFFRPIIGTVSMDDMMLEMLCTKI
hcDAF12 agonist – H. contortus DAF-12 activation, primary screen. activation, % at 6.8 µM. 1.4% of 370,000 active. HEK293 hcDAF-12 lit1-tk-luc reporter, luminescence; 0% DMSO, 100% Δ7-dafachronic acid. AID 652067;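 active means activation above the mean of all tested compounds plus 3 SD, cut at about 5.5% in these data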;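 further: 100% = response to 3 µM Δ7-dafachronic acid high control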
* marks the source's active call; other numbers are inactive results; . = no result given.

SMILES	SMARCA2 act	ssDAF-12 act	DAX1 inh-1	hgDAF12 agonist	DAX1 inh-2	hcDAF12 agonist
COc1ccc2nc(-n3c(O)c(C4=c5ccccc5=NC4=O)[nH]c3=S)sc2c1	-1	0	1	2	-2	1
C/C=C/c1ccc(OCC(=O)OCc2csc(CC(=O)Nc3ccccc3C)n2)c(OC)c1	6	-1	1	0	5.9*	1
O=C(c1cc(COc2ccc(F)cc2F)on1)N1C[C@H]2CC[C@H]1C2	7	0	3	6	0	0
O=C(c1ccc([N+](=O)[O-])cc1)N1CCCC1	-5	-1	-1	1	0	-1
CC(C)=CC(=O)Nc1c(C)cc(C)cc1Cl	-1	-1	0	-2	4.6*	2
CC(C)c1ccc(NC(=O)C2CC3CCC2C3)cc1 (stereo not given)	6	-1	1	9	6.0*	0
CCCCCCn1c(SCCCC)nc2c1c(=O)[nH]c(=O)n2C	0	-1	0	1	-1	2
COC(=O)C1CCN(C(=O)COC(=O)c2cc(-c3cccs3)nn2-c2ccccc2)CC1	0	-1	-1	3	4.6*	-2
CC(=O)c1cnc2cc(-c3ccccc3)nn2c1C	2	0	2	5	1	1
COc1ccc(C(C(=O)Nc2ccc(F)cc2)N2CCN(c3ccncc3)CC2)cc1 (stereo not given)	-1	-1	2	5	.	1
O=C(NCCN1C(=O)S/C(=C/c2cccnc2)C1=O)C1=NN(c2ccccc2)C(=O)CC1	-2	-1	3	0	0	2
CN(CC(=O)Nc1ccc(F)cc1)C(=O)c1ccc2ccccc2n1	-1	0	1	1	1	6.0*
COC(=O)c1cc(-c2ccc(Cl)s2)c(=O)n2c1CCC2	0	-1	1	2	.	6.5*
Cn1c(CN2CCN(C(=O)c3ccccc3)CC2)nc2cc([N+](=O)[O-])ccc21	-1	0.9*	1	-3	-2	0
Cc1cccc(C2NC(=O)c3c(sc(C)c3C)N2)c1O (stereo not given)	0	1.4*	0	2	1	4
COc1ccc(CNC(=O)c2noc3c2CCCC3)cc1	2	-1	1	9	3	2
Cc1ccc([N+](=O)[O-])cc1S(=O)(=O)N1CCN(C)CC1	-2	-1	0	0	6.3*	0
O=C(c1ccco1)n1c(=S)nc2ccccn21	7.9*	0	1	12*	2	3
CCCn1c(-c2cccc([N+](=O)[O-])c2)nc2c1c(=O)[nH]c(=O)n2Cc1ccccc1	-2	-1	-1	0	6.4*	0
C/C(CC(=O)Nc1ccc2c(c1)OCCO2)=N\NC(=O)c1cccc(O)c1	5	-1	1	5	6.4*	1
COc1ccc(NS(=O)(=O)c2cccs2)cc1S(=O)(=O)N1CCOCC1	-1	-1	0	0	-1	-2
O=C1CC(N2CCN(c3nc4ccccc4s3)CC2)C(=O)N1c1ccc(F)cc1 (stereo not given)	0	-1	-1	0	-1	0
O=C(COc1ccc2c(c1)CCC2)NCc1ccccc1	0	-2	-1	-1	-1	-2
Cc1nc2ccc(NC(=O)Cc3c(F)cccc3Cl)cc2s1	3	-1	2	11*	3	1
O=C(NC(=S)Nc1ccccc1N1CCCCC1)c1ccccc1	2	-1	-1	-3	-1	0
SMILES	SMARCA2 act	ssDAF-12 act	DAX1 inh-1	hgDAF12 agonist	DAX1 inh-2	hcDAF12 agonist
Cc1cc(/C=N/NC(=O)c2cccc(N(C)C)c2)c(C)n1-c1cc(C(=O)O)cc(C(=O)O)c1	.	.	.	.	0	.
N/C(=N\OC(=O)Cc1cccc2ccccc12)c1ccccn1	4	0	1	6	2	5.8*
CCn1c(CNc2ccc(F)cc2)nnc1SCCN1CCCCC1	-1	-1	0	2	1	1
O=c1c2ccccc2oc2cc(C#CC3(O)CCCCC3)ccc12	-5	-3	-1	-12	-3	-4
O=C(CCc1nc2ccccc2c(=O)[nH]1)NCCN1C(=O)S/C(=C\c2ccc(OC(F)F)cc2)C1=O	4	-1	-1	1	0	1
CCC1(C)NC(C(=O)O)Cc2c1[nH]c1ccccc21 (stereo not given)	-4	1.7*	0	2	-1	4
COc1cccc(NC(=O)/C=C/c2ccco2)c1	3	0	4.0*	11*	0	2
CCOC(=O)C1(Cc2cccc(OC)c2)CCCN(C(=O)c2ccc(OC)o2)C1 (stereo not given)	4	0	4.3*	5	1	5
CCCCN1CC(O)=C(c2nc(-c3ccc(Br)cc3)cs2)C1=N	-1	-2	0	0	-1	-1
Cc1cc(C)nc(-n2ncc3c2CCCC3=O)n1	0	-1	0	0	5.4*	-3
CC(=O)c1csc(Nc2ccccc2Cl)n1	2	-1	0	7	8.7*	1
Cc1cc(Cl)c2oc(C(=O)N(C)Cc3ccon3)c(C)c2c1	1	0	1	13*	1	2
CSc1nnc(SCC(=O)NC(=O)c2ccccc2)s1	-2	-1	4.1*	2	2	1
O=C(CSc1cccc[n+]1[O-])Nc1ccccc1C(F)(F)F	-2	-1	0	3	2	1
CC1(C)Cc2c(sc3nc(C4CC4)n(N)c(=O)c23)CO1	1	-2	0	-1	7.6*	-2
Cc1nc2ncnn2c(C)c1CCC(=O)N1CCN(c2ccccn2)CC1	0	-2	0	0	0	-2
Cc1ccc(Oc2nc3ccccn3c(=O)c2/C=C(\C#N)C(=O)Nc2c(C)n(C)n(-c3ccccc3)c2=O)c(C)c1	-3	-1	0	-1	0	0
CSc1ccc(/C=N/NC(=O)CNc2ccc3ccccc3c2)cc1	1	0	-1	3	0	5
N=c1ncn(CC(O)CN2CCOCC2)c2nc(N3CCOCC3)[nH]c12 (stereo not given)	5	-2	0	2	1	0
O=C(NCc1ccccc1)c1ccc2c(c1)OCCO2	-3	-1	1	3	0	0
c1ccc2occc2c1	2	-1	0	0	4.3*	2
O=C(Cc1ccc(N2CCNC2=O)cc1)N1CCCC(Nc2cccc(F)c2)C1 (stereo not given)	2	-1	-5	2	-1	2
Cc1ccc2nc(-c3ccc(SCC(=O)Nc4nnc(C)s4)nc3)[nH]c2c1	1	0	4.3*	8	3	5.7*
Cc1cccc(C(=O)OCC(=O)NCC2COc3ccccc3O2)c1 (stereo not given)	0	-1	4.3*	-2	0	3
